Our source for the seed-corrected z-score values is PubChem BioAssay AID1159506 (National Center for Advancing Translational Sciences (NCATS), 2015).

Whole data set: some 59,000 sequences, median the read-out near -0.00055, cut for the lowest 2% near -2. The entries come from a sample that favours the lowest values as a whole.

The experiment can be described thus: Identification of proteins required for the processing of the EWS-FLI1 nascent transcript.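 Note: robust z of luciferase light less the median z of siRNAs with the same seed.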 To be noted: TC32 Ewing sarcoma NR0B1-luc vs CMV-luc (EWS-FLI1 target promoter against control promoter), 48 h; screened at 20 nM (by protocol). Summed up:
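Readout: OneGlo luminescence, 48 h post-transfection, TC32-NR0B1-luc vs TC32-CMV-luc in parallel. siRNA 20 nM final, RNAiMax lipid, 600 cells/well; z-score-MAD transformed, then seed-adjusted.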
AAUGGAACAACAGCGGUCC against ZNF217 had a seed-corrected z-score of -0.315.
The same measure for UACAUGAAAAGCAAGGCUG against OR6B3: 0.504.
For UUGCGUUCCACAUGUUGAC against PRDM7 the value was -9.3; for UUCGCUUCCAGUUCACCUC against MBOAT1, 0.704; for UGCAGUGGACCAUUUAUGC against SUN5, -1.1.
For UCGGCAAUAAUCUCGGCCU against HNRNPA0 the value was 0.556.
AAAGAUCAAAUCUGAUUCC against MRPL19 returned a seed-corrected z-score of -0.8.
For UAAUUGAGUUUCUAAAGUG against CDKAL1 the value was -0.809; for UAUAGGCCUUCUACAUUGC against ROM1, 1.12; for UUCUUCAUUCCUGCUAGGC against EEF1B2P5, -0.108.
In the case of UCUGGAUUAACGGUGGUCU against NOVA1, the seed-corrected z-score was -3.04.
For UUCCUUGGGCCCUAUAUGU against FAM168A the value was -0.129; for AUAUGUUUACUACCGGUGC against CYP4Z1, -0.0519.
Regarding UAAUUUCAGAGUAUGUCCG against PCDHAC2, the seed-corrected z-score was found to be -0.214.
For UGUAUUAUCGUGUCCGAGC against CTNNBL1 the value was -0.748.
For UUUGGUGCAAAGUCCAUGC against SKIV2L the value was -2.51.
For UUCGCUUAACAUGCUCUCC against SKIL the value was -1.15.
Regarding UGAAAUUCCCGUAGAGUUC against CA11, the seed-corrected z-score is -0.176.
For the sequence UUUAUGACCUCAUUAAGUC against LHCGR, the seed-corrected z-score was 0.284.
The same measure for UUUCCUGCACCCAUAAGUC against C11orf58: -0.0639; for AUCCAGUUAAUUCCAGAUG against NUDT1: -3.9; for UAGUGUAAUUGGUCUAACC against POGZ: 0.928.
As for UUUCUUAAUGGUGGUGCCC against SLC7A7, the seed-corrected z-score came out at -0.929.
The same measure for UCUUCGUUCUUGUCGAUCU against MED15: 2.07.
On to AUGCGAACCUCAUAGGUGG against SNX12, for which the seed-corrected z-score is -0.364.
UUAGCUGCCUGGAUAAGCG against CTNNA2 returned a seed-corrected z-score of -0.541.
Take AUGCUUACAAGAUCUUGUC against USP44: the seed-corrected z-score turned out to be -0.0422.
With ACCGUUGUAGUCUCCAUCG against ANO1, the seed-corrected z-score was -11.8.
For UAAGGGUCAAUGCAGUAGU against ZAR1L the value was -0.414; for UUCAGGACGAUCUUGACAG against CHRDL2, -0.237.
The same measure for UGAGCAUUUAUUGUGAGUG against OR2T6: -0.244; for AUACUACUUACAACCGGGC against SON: 1.15.
The same measure for AUGGAUCCAAUUUGAGUUU against NR2F2-AS1: 1.74; for UCUUGAUACAGAUUCCAUC against RFX8: 0.516.
Consider UGAUCUGUGACUGCUCUUC against AP2M1, for which the seed-corrected z-score is -2.2.
For UUCGAAUAGUAGAAAGUCG against ABCB5 the value was 0.0668.
In turn, UCCCAAUUCAGAUCUAUGG against FBXO42 yielded a seed-corrected z-score of 0.112.
For UACAGUCAAAGCUCCGUUC against GFI1, the seed-corrected z-score was 1.42.
The same measure for UAGUUCAUAAUCCAAGUCC against COL6A3: 0.0612.
For UUCAUGACAGUGACGAUGC against ITPR3 the value was -0.0506.
For AUGGUGGUAAUUACGCUGC against SLCO5A1 the value was -0.993; for UUCACUGUCAGUCCGAUGG against COPZ1, -3.71.
The sequence UUUAGUUCUUCCCUUAUGG against PDGFC showed a seed-corrected z-score of -0.075.
For UUCGUGUAGGGUGUGUAGC against OSGIN1 the value was 0.000927; for AUCUGCAUAAUCCUUGUUG against COG2, -2.77.
For UUCUUGAUCUUGGAUCUUU against DLX5 the value was -0.846; for UUAAACUCCACGUCGUCAG against SIRPB1, -0.756.
With UCAUGGUCCGAAGCUGGUG against LHX2, the seed-corrected z-score was -2.03.
For UGACUAUUAGGUCUUUAGC against BCAT1, the seed-corrected z-score came to -0.111.
The same measure for UUAGGUCUCUGAAGUUUUC against NUTM2A-AS1: -0.188; for UAAGGUCCCAGAAAGGCCU against ZP4: 0.208.
UGUCUGUUUGUUGAAACUC against APOA5 came in with a seed-corrected z-score of -0.451.
AAAGUCAGCACUUCGAUCC against MCTP1: the seed-corrected z-score was -2.38.
For UGUAUUUGAAGACUUUCCC against ZNF485 the value was 0.182; for UUAUACACGAGGAAGAUGU against TMEM169, -0.406.
Sequence AAAUGUACAGAACUAUCUC against PADI2 had a seed-corrected z-score of -2.36.
The same measure for AUAGUACACGAUGAACUCG against RAMP3: -0.177; for UAACUUUUCCCUUAUUCAG against FAM90A3P: 0.873; for UUGUUGGACAGUUGAAUCG against SEC62: 0.834.
The same measure for UUCUAUACCCAGUACAUGG against ZNF112: 1.1; for AAGGCAUUAAGACUCUUGG against HDAC3: -0.388.
In turn, GUUGGUAACAGGGUCAUUU against RXRG showed a seed-corrected z-score of -0.41.
For UGAAUGUCAAUGUCGUAUG against PCDHB1 the value was -0.133; for UCUGUUCAAUACUUAAACC against PRUNE2, -0.544.
Sequence UGUGGUACCAGGCUGCUUG against PAQR8 registered a seed-corrected z-score of -2.42.
The same measure for UACCUAUUUAGCAUAUUGG against GRIN2B: 1.13; for UCAUAGUUGAGCAAGGUGG against AOC3: -0.116; for UUGGAAUACAUUGCCGUUC against SSR1: -0.807.
For UGUUCAUCAAGAGGUUUCC against NUP188 the value was 0.194.
The same measure for AAUGAUGAAUCCACCUUCG against ARMC10P1: -0.435; for UCGGAUGUAUCUGAGGUGC against DCAF8L1: -0.269; for UUUGUUAGGAGCUUGUAGG against C1GALT1C1: 1.55.
As for UCCAGUUGUUCAAUCAUGG against CNTROB, the seed-corrected z-score was -2.47.
UUCUGAGCAGGUUCUACUG against SGOL1 had a seed-corrected z-score of -2.98.
UAGUAUGCGGUGGUGAUGG against RAB3A showed a seed-corrected z-score of -0.77.
The same measure for UCUUAUGUAAUUGUUCCUC against KANSL1: 0.324; for UUUGAUGAAGGGUACGUGG against KIF11: -2.31.
For UACGUUAGGACGGCUCAGG against RLTPR the value was -1.06; for AGAGUUCAAAUGUAUUGUC against KLHL21, -1.34.
In turn, AACUGGUUCAUCAGUGUCC against WDR89 returned a seed-corrected z-score of -2.
For UUUCGAACACGAAACAUUC against LOC340089 the value was -0.0497; for UCUUUGUACGCAUCAAGUG against NPY1R, -0.0164; for AAAGAUAUCAGGCACCCAG against GABRR3, 0.633.
For UAUUGUUAAGGACUUUAAC against DNAJB6 the value was 0.648; for UGUCGAUCUAGGUACUGAC against SART3, -0.192.
